# According to PMC12864922, “TDP-43 directly inhibits mRNA accumulation in neurites through modulation of mRNA stability”:
# The full ranking holds about 9,900 sequences; the median of “r (bound/input frequency ratio)” is about 0.7, and the highest 2% start at about 6.5. Only a selection was taken, and the highest values are over-represented in it overall.
# B1: ENSMUSG00000004113.485|Cacna1b (ssRNA)
# RNA: GGGAGUUCUACAGUCCGACGAUCGCUUCGAUAUCCGCAUGCUACCUUUGACUAGUUUGCUGCCUGAAUAAUAUUUACAAACUAAACUUUGGAUUCUGCUCUUGUUUCUACAAUGAUUUUUUGUAUAAAGCAAAGUCCUUGGAUUAAAUAAAAACAACCCAAAAAAAAAAUCAAAAUCAAAACCCAGGAUGCAACUGGGUGAUACCUGAGGACAGUGUGUCUCAGUGCGUCGGUGGAGAGGGUAUACUGCCAGGAGAGCUCAAGAAAAAUUGAGAACUUCAGCAAAGUGCCUGUGAGCACUUGGCUCUUGCGGUCGCACUAGUGUGGAAUUCUCGGGUGUCAAGG
# B2: ENSMUSG00000035202.103|Lars2|4:8 (ssRNA)
# RNA: GGGAGUUCUACAGUCCGACGAUCGCUUCGAUAUCCGCAUGCUAGCUACACACUCCAGUGUCUUUUACCAUCACAGGCCCUGGCUCUGUGCUACCUCCCUAGAAUACCUGUGGUUCAUCACCUUCAGCUCACACUCCAUUCAGACAAUGCUCACUUAGGCCUACAAGCAAGGGAGAGGCUUAAGCACAAGGUCUUUAAGCUUGAUACUGUGCCUGGUCUCAAUGCCUAGAAAUUCCAACUUAACUGUCGCUAUCAUAAAGGAUUUUAAAUUUUUUUACAAGUGAGAACCUAGCAUGUCAAGGUCCUCUUGCGGUCGCACUAGUGUGGAAUUCUCGGGUGUCAAGG
# B3: ENSMUSG00000022095.199|Fam160b2 (ssRNA)
# RNA: GGGAGUUCUACAGUCCGACGAUCGCUUCGAUAUCCGCAUGCUACCCAUGCCACCUCUCGAAGCCGGGCACAGGUUGCCAGGAGGUGACAUGAAAGAGGAGGAAACUCCAUGACCUCUACAUCCCCCGCAGUCCUCCCAGCGGGGGAGGACUUCUCUGCUGCUCCGAAGAACAUCAUGCACUCCUGUGUGUGUGUGUGAGUGUGUGUGUGUGUGUGUGUGUGUGUGUGUGUGUAUGUGUGUGUAUAUGUGUGUGUGUGUGUGUAUGUGUGUGUGUGUGUGUGAGUGAGUGUGUGUGUGUGUGUGCUCUUGCGGUCGCACUAGUGUGGAAUUCUCGGGUGUCAAGG
# B4: ENSMUSG00000022095.200|Fam160b2 (ssRNA)
# RNA: GGGAGUUCUACAGUCCGACGAUCGCUUCGAUAUCCGCAUGCUACCACCUCUCGAAGCCGGGCACAGGUUGCCAGGAGGUGACAUGAAAGAGGAGGAAACUCCAUGACCUCUACAUCCCCCGCAGUCCUCCCAGCGGGGGAGGACUUCUCUGCUGCUCCGAAGAACAUCAUGCACUCCUGUGUGUGUGUGUGAGUGUGUGUGUGUGUGUGUGUGUGUGUGUGUGUGUAUGUGUGUGUAUAUGUGUGUGUGUGUGUGUAUGUGUGUGUGUGUGUGUGAGUGAGUGUGUGUGUGUGUGUGUGUGUGCUCUUGCGGUCGCACUAGUGUGGAAUUCUCGGGUGUCAAGG
# B5: ENSMUSG00000022095.202|Fam160b2 (ssRNA)
# RNA: GGGAGUUCUACAGUCCGACGAUCGCUUCGAUAUCCGCAUGCUAGCCGGGCACAGGUUGCCAGGAGGUGACAUGAAAGAGGAGGAAACUCCAUGACCUCUACAUCCCCCGCAGUCCUCCCAGCGGGGGAGGACUUCUCUGCUGCUCCGAAGAACAUCAUGCACUCCUGUGUGUGUGUGUGAGUGUGUGUGUGUGUGUGUGUGUGUGUGUGUGUGUAUGUGUGUGUAUAUGUGUGUGUGUGUGUGUAUGUGUGUGUGUGUGUGUGAGUGAGUGUGUGUGUGUGUGUGUGUGUGUGAGUGUGUGUGCUCUUGCGGUCGCACUAGUGUGGAAUUCUCGGGUGUCAAGG
# Biological target: TDP-43 (Homo sapiens, UniProt Q13148 1-414)
# Sequence (Q13148 whole entry): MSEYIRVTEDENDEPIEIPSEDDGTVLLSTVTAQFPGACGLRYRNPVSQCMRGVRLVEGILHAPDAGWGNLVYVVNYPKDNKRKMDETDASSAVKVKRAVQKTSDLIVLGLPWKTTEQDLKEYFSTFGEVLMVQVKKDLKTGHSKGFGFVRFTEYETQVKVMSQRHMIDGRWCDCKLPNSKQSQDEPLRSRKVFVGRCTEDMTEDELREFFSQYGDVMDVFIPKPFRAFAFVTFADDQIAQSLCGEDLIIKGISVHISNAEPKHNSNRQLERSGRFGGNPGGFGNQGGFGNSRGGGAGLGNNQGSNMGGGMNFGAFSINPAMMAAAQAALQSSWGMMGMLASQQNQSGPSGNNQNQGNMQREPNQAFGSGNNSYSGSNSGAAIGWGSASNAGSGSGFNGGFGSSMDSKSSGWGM
# Assay: RNA Bind-n-Seq with designed 260-mer pool; 25 mM Tris-HCl, 150 mM KCl, 3 mM MgCl2, BSA (printed 500 mg/mL), 20 units/mL SUPERase IN; pH not stated; 500 nM RNA pool, 1 h, 4 C; TDP-43 5, 50, 500 nM; high values mean tight binding
# Settings: protein: recombinant; tags: SBP (GST cleaved off with PreScission; pGEX-GST-SBP)
# Outline: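 Recombinant SBP-tagged TDP-43 at 5, 50 or 500 nM was captured on streptavidin beads, then incubated 1 h at 4 °C with 500 nM of an in vitro-transcribed 260-nt 3′ UTR oligo pool in 25 mM Tris-HCl, 150 mM KCl, 3 mM MgCl2, BSA and SUPERase IN. Bound RNA was washed, eluted with biotin, reverse transcribed, PCR-amplified and sequenced. Binding is R, each oligo's mapped-read-normalized abundance in the bound sample divided by its abundance in input. Duplicates used two independent protein batches.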
row,Binder,binding signal
1,B1,0.542 R (bound/input frequency ratio)
2,B2,0.427 R (bound/input frequency ratio)
3,B3,8.67 R (bound/input frequency ratio)
4,B4,7.08 R (bound/input frequency ratio)
5,B5,7.21 R (bound/input frequency ratio)
